Reference: PubChem BioAssay (Tox21)
Records with an inconclusive call do not appear. Activity calls are given as the source filed them. Unless noted, calls follow the shape of the full dose curve.

Legend:
[1] = Nuclear factor erythroid 2-related factor 2/antioxidant responsive element (Nrf2/ARE) small molecule agonists: luciferase reporter gene qHTS assay in human keratinocytes (AID 1919969); also: nearly all actives have a fitted effect of over 35% in size
[2] = target: Gonadotropin-releasing hormone receptor (Homo sapiens) (UniProt P30968); assay: Human gonadotropin-releasing hormone receptor (GnRHR) small molecule agonists, calcium flux assay in GnRHR-HEK293 cells (AID 1920063); also: nearly all actives have a fitted effect of over 35% in size
Sequence of Gonadotropin-releasing hormone receptor (Homo sapiens) (P30968 whole entry, looked up): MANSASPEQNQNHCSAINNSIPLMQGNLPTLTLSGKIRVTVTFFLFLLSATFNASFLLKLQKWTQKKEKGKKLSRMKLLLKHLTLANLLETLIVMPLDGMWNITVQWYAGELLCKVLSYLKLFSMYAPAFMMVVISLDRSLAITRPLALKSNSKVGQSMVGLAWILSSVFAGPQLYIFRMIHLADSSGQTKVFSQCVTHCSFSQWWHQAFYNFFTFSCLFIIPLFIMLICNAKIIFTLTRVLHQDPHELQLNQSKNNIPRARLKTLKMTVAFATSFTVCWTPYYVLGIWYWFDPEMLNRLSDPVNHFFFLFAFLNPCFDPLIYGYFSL
Outline: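 We seeded human GnRHR-expressing HEK293 cells for 18 hours, loaded them with calcium dye for an hour at 37 C, added test compounds, and recorded fluorescence intensity kinetically for three minutes.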

[3] = target: KiSS-1 receptor (Homo sapiens) (UniProt Q969F8); assay: Human kisspeptin (KISS1R) small molecule agonists, calcium flux assay in KISS1R-HEK293 cells (AID 1920064; active = well fitted activation curve with a large enough effect in the repeat runs)
Sequence of KiSS-1 receptor (Homo sapiens) (Q969F8 whole entry, looked up): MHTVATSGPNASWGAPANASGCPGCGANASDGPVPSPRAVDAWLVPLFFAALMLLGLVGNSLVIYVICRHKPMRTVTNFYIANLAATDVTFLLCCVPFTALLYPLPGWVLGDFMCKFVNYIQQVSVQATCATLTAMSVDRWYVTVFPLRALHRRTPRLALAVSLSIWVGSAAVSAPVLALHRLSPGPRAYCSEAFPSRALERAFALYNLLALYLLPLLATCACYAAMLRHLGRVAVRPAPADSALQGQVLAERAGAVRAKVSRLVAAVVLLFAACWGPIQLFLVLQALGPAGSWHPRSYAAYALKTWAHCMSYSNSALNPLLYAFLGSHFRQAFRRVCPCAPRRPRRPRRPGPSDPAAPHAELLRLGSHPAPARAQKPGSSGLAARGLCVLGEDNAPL
Outline: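 Kinetic calcium assay, 1 s sampling over 3 min at Ex/Em 480/540, in HEK293 cells engineered with human KISS1R; compounds delivered in DMSO after 1 h dye loading.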

[4] = G protein-coupled receptor (GPCR) small molecule agonists, calcium flux assay: HEK293 wild type cell line counter screen (AID 1920065)
Outline: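 Calcium-sensitive dye, loaded 1 h at 37 C into cells cultured 18 h, reports compound-evoked calcium release as fluorescence (Ex/Em 480/540), measured over 3 min. Agonist mode; 15-point titrations, triplicate.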

[5] = p53 small molecule agonists, cell-based qHTS assay with human liver microsomes (AID 1963577)
Outline: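 p53RE-bla cells, 4,000/well, compound added after 5 h, with human liver microsomes 0.5 mg/mL and NADPH 0.5 mg/mL final; 16 h at 37 C, then LiveBLAzer 2 h RT, fluorescence.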

[6] = p53 small molecule agonists, cell-based qHTS assay with rat liver microsomes (AID 1963578)
Outline: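 p53RE-bla cells, 4,000/well, pre-incubated 5 h, then given compounds plus rat liver microsomes (0.5 mg/mL final) and NADPH (0.5 mg/mL final). Incubation 16 h at 37 C; beta-lactamase reporter read by LiveBLAzer fluorescence after 2 h at room temperature.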

[7] = p53 small molecule agonists, cell-based qHTS assay with human liver microsomes: qHTS cell viability counter screen (AID 1963579); also: nearly all actives have a fitted effect of over 45% in size
Outline: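 p53RE-bla cells, 4,000/well, dosed 5 hours after plating, with human liver microsomes (0.5 mg/mL final) plus NADPH (0.5 mg/mL final), 16 hours at 37 C. Viability read as CellTiter-Glo luminescence after 30 min at room temperature.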

[8] = p53 small molecule agonists, cell-based qHTS assay with rat liver microsomes: qHTS cell viability counter screen (AID 1963580); also: nearly all actives have a fitted effect of over 45% in size
Outline: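 Viability is assessed in parallel with the p53 reporter read: HCT-116 p53RE-bla cells receive compounds plus rat microsomes and NADPH (0.5 mg/mL final apiece), incubate 16 h at 37 C, and then CellTiter-Glo luminescence is recorded.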

[9] = p53 small molecule agonists, cell-based qHTS assay: qHTS cell viability counter screen (AID 1963581); also: nearly all actives have a fitted effect of over 45% in size
Outline: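 Following 5 h attachment, HCT-116 p53RE-bla cells took up compound for 16 h at 37 C; the reporter was read with B/G FRET substrate (2 h RT), and viability then via CellTiter-Glo ATP luminescence.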

[10] = p53 small molecule agonists, cell-based qHTS assay (AID 1963582; active = well fitted activation curve with a large enough effect in the signal ratio in the repeat runs, not every such curve was filed as active; the % refers to the signal ratio)
Outline: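 In this cell-based concentration-response screen, a p53 response element drives beta-lactamase; cells received DMSO-borne compounds after 5 h culture and were incubated a further 16 h before FRET substrate development.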

[11] = target: 5-hydroxytryptamine receptor 2A (Homo sapiens) (UniProt P28223); assay: 5-hydroxytryptamine receptor 2A (HTR2A) small molecule antagonists, cell-based qHTS assay (AID 1963586); also: nearly all actives have a fitted effect of over 45% in size
Sequence of 5-hydroxytryptamine receptor 2A (Homo sapiens) (P28223 whole entry, looked up): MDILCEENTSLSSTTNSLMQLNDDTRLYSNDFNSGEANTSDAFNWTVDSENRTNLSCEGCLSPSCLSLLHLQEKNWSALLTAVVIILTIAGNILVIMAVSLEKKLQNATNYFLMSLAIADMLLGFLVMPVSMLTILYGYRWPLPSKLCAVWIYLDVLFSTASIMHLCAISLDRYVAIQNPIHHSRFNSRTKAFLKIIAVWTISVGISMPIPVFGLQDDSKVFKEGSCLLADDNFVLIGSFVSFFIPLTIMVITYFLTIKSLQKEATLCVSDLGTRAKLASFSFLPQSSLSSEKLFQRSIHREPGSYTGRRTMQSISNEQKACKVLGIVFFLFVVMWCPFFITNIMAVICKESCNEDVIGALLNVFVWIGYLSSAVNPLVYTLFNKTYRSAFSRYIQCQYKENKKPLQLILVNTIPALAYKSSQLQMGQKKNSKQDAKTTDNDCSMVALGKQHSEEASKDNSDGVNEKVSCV
Outline: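 Antagonist-mode intracellular calcium assay: DOI (4 nM) added after 5 min compound pre-incubation at room temperature to dye-loaded HTR2A-CHO cells. Fluorescence followed for 3 min, sampled every second.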

[12] = target: 5-hydroxytryptamine receptor 2A (Homo sapiens) (UniProt P28223); assay: 5-hydroxytryptamine receptor 2A (HTR2A) small molecule agonists, cell-based qHTS assay (AID 1963587); also: nearly all actives have a fitted effect of over 30% in size
Outline: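 CHO cells stably expressing human HTR2A, plated 18 h, loaded with calcium dye 1 h at 37 C. Agonist mode: compounds added and intracellular calcium fluorescence recorded kinetically for 2 min at 1 sec intervals.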

[13] = target: Muscarinic acetylcholine receptor M1 (Homo sapiens) (UniProt P11229); assay: Cholinergic receptor muscarinic 1 (CHRM1) small molecule antagonists, cell-based qHTS assay (AID 1963588); also: nearly all actives have a fitted effect of over 40% in size
Sequence of Muscarinic acetylcholine receptor M1 (Homo sapiens) (P11229 whole entry, looked up): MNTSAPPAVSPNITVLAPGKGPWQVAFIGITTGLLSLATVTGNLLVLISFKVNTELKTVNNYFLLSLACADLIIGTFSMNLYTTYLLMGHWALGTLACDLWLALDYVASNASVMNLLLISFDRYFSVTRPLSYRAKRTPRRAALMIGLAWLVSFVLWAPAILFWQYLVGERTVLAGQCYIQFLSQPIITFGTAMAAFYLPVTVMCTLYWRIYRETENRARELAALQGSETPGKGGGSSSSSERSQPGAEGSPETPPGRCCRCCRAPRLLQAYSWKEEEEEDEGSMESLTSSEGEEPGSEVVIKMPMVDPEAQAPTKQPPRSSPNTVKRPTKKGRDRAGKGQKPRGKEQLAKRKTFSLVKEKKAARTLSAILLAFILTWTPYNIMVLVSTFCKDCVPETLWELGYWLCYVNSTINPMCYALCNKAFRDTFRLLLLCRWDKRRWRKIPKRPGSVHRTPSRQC
Outline: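 CHRM1-CHO calcium-flux assay, antagonist mode. Cells were seeded 18 h, dye-loaded 1 h at 37 C and given compound for 5 min at RT, then acetylcholine was added at 50nM. FDSS fluorescence was read 3 min; 15 concentrations, three runs.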

[14] = target: Muscarinic acetylcholine receptor M1 (Homo sapiens) (UniProt P11229); assay: Cholinergic receptor muscarinic 1 (CHRM1) small molecule agonists, cell-based qHTS assay (AID 1963589); also: nearly all actives have a fitted effect of over 35% in size
Outline: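 Measures agonist-induced intracellular calcium rise. Stable human CHRM1 CHO line, 1 h dye load at 37 C, compounds from DMSO, kinetic fluorescence read.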

[15] = cAMP Responsive Elements (CRE) small molecule agonists, cell-based qHTS assay (AID 1963590)
Outline: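 A CRE-responsive beta-lactamase reporter in HEK 293T cells was used. Treatment ran 3 h at 37 C; detection used LiveBLAzer B/G FRET substrate for 2 h at room temperature.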

[16] = cAMP Responsive Elements (CRE) small molecule antagonists, cell-based qHTS assay (AID 1963591; active = well fitted inhibition curve with a large enough effect in the signal ratio in the repeat runs, not every such curve was filed as active; the % refers to the signal ratio)
Outline: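 HEK293T cells carrying a CRE-driven beta-lactamase reporter receive compound and NKH477 (0.25 uM final) for 3 h. Fluorescence from LiveBLAzer B/G FRET substrate is read after 2 h at room temperature.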

[17] = target: Beta-2 adrenergic receptor (Homo sapiens) (UniProt P07550); assay: Adrenergic beta2 receptor (ADRB2) small molecule antagonists, cell-based qHTS assay (AID 1963592); also: series mostly up to about 92 µM; nearly all actives have a fitted effect of over 50% in size
Sequence of Beta-2 adrenergic receptor (Homo sapiens) (P07550 whole entry, looked up): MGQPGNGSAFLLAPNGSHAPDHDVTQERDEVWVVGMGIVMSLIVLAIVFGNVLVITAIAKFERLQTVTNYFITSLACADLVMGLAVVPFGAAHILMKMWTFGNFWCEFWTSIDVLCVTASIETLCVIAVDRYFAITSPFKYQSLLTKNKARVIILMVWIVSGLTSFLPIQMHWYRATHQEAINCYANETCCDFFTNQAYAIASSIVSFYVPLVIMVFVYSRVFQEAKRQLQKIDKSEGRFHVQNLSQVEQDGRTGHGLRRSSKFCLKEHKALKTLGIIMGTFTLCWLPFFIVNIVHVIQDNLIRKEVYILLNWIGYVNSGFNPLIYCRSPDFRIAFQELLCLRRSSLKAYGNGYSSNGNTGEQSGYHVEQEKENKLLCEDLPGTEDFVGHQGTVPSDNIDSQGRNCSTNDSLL
Outline: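 Cells (CHO, stable ADRB2 overexpression) incubated 18-20hr at 37C; compounds added from DMSO; agonist mix (1nM isoproterenol, 100uM IBMX, 25uM Ro-20-1724) added; 0.5hr RT; d2-cAMP and anti-cAMP-cryptate added; 1hr RT; 665/615 nm read.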

[18] = target: D(2) dopamine receptor (Homo sapiens) (UniProt P14416); assay: Dopamine D2 receptor (DRD2) small molecule agonists, cell-based qHTS assay (AID 1963594); also: nearly all actives have a fitted effect of over 35% in size
Sequence of D(2) dopamine receptor (Homo sapiens) (P14416 whole entry, looked up): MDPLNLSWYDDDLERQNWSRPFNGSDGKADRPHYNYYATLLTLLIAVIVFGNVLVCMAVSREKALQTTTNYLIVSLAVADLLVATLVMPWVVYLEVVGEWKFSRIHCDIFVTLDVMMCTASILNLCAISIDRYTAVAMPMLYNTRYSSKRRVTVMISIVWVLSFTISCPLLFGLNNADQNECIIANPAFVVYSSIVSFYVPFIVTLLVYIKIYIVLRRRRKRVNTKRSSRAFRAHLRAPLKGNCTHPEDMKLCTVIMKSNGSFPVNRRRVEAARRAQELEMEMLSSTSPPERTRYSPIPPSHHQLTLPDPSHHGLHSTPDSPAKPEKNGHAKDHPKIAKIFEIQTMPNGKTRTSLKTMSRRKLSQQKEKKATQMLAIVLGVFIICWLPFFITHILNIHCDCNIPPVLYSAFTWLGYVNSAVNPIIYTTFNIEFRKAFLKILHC
Outline: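 HEK293 cells stably expressing human DRD2, pre-treated with PDE inhibitor Ro20-1724 (0.1 mM final) and compound 10 min at room temperature, then stimulated with NKH477 (200nM […]) for 30 min. cAMP read by HTRF (665/620 nm).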

[19] = target: D(2) dopamine receptor (Homo sapiens) (UniProt P14416); assay: Dopamine D2 receptor (DRD2) small molecule antagonists, cell-based qHTS assay (AID 1963595; active = well fitted inhibition curve with a large enough effect in the signal ratio in the repeat runs, with a control signal flat; the % refers to the signal ratio)
Outline: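 Antagonism was scored as restored cAMP in HEK293-DRD2 cells. These cells were stimulated with 200 nM NKH477 and 12 nM quinpirole for 30 min at room temperature, in the presence of 0.1 mM Ro20-1724.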

Measured: Potency

Nc1cc(C(=O)O)c(O)c(S(=O)(=O)O)c1
inactive: [1] | [2] | [3] | [4] | [5] | [6] | [7] | [8] | [9] | [10] | [11] | [12] | [13] | [14] | [15] | [16] | [17] | [18] | [19]

O=C1c2ccccc2C(=O)c2cc(O)ccc21
inactive: [1] | [2] | [3] | [4] | [5] | [6] | [7] | [8] | [9] | [10] | [12] | [13] | [14] | [16] | [17] | [18] | [19]

N[C@H](C(=O)O)[C@@H](O)c1ccc(O)c(O)c1
inactive: [1] | [2] | [3] | [4] | [5] | [6] | [7] | [8] | [9] | [10] | [11] | [12] | [13] | [14] | [15] | [16] | [17] | [18] | [19]

CCCC(=O)OC(=O)CCC
inactive: [1] | [2] | [3] | [4] | [5] | [6] | [7] | [8] | [9] | [10] | [11] | [12] | [13] | [14] | [16] | [17] | [18] | [19]

CC1(C)S[C@@H]2[C@H](NC(=O)Cc3ccccc3)C(=O)N2[C@H]1C(=O)O (tested in a mixture with another compound)
inactive: [1] | [2] | [3] | [4] | [5] | [6] | [7] | [8] | [9] | [10] | [15] | [16] | [17] | [18] | [19]

COc1cc(C(=O)NCCCCCC(=O)O)cc(OC)c1OC
inactive: [1] | [2] | [3] | [4] | [5] | [6] | [7] | [8] | [9] | [10] | [11] | [12] | [13] | [14] | [15] | [16] | [17] | [19]

O=C(O)c1cc(O)c2c(c1)C(=O)c1cccc(O)c1C2=O
inactive: [1] | [2] | [3] | [4] | [5] | [6] | [7] | [8] | [9] | [10] | [11] | [12] | [13] | [14] | [17] | [18] | [19]
